hNpr1 antagonist: Natriuretic polypeptide receptor (hNpr1) antagonism - Primary qHTS; actives 1.6% (n = 76,000); HEK293 hNpr1 GloSensor cGMP, ANP-stimulated luminescence; Potency, µM (series often up to 46.3 µM), actives largely listed as inhibitors; calls by dose curve; note: nearly all actives have a fitted effect of over 60% in size
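Compound pre-incubated 30 min at room temperature on GloSensor-loaded HEK293 cells stably carrying hNpr1 and the pGS-40F cGMP biosensor. Stimulation uses hNppA at 0.1 nM final; luminescence is taken at baseline and 20 min post-agonist.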
HEK cytotox: Cytotoxic Profiling in HEK 293 Cell Line of Diverse Libraries Using Quantitative High-Throughput Screening | HEK 293 viability, ATP luminescence (CellTiter-Glo), 48-72 h | actives 6.6% (n = 94,000) | Potency, µM (titrated, usually from 115 µM), hits mostly inhibitors; note: nearly all actives have a fitted effect of over 60% in size
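ATP-coupled CellTiter-Glo luminescence served as viability read-out, recorded 10 min after reagent addition at room temperature. HEK 293 cells, 250 cells/well, had been incubated with pintool-transferred compound for 48 or 72 hr at 37 degree Celsius.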
NIH3T3 tox: Cytotoxic Profiling in NIH 3T3 Cell Line of Diverse Libraries Using Quantitative High-Throughput Screening | NIH 3T3 viability, CellTiter-Glo ATP luminescence, 48-72 h | Potency, µM (titrated, usually from 96.7 µM), actives largely listed as inhibitors | AID 1345082, 2018 | actives 4.3% (n = 94,000); note: nearly all actives have a fitted effect of over 55% in size
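Luminescent ATP readout (CellTiter-Glo, 10 min RT) after 48 or 72 hr compound exposure of NIH 3T3 cells seeded at 400 cells/well in 1536-well format; quantitative HTS.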
Luciferase inh: Firefly luciferase inhibition profiling of diverse chemical library using quantitative high-throughput screening; purified P. pyralis luciferase, luminescence, biochemical; Potency, µM (top dose mostly 115 µM), hits mostly inhibitors; actives 2.5% (n = 76,000); note: nearly all actives have a fitted effect of over 65% in size
Target sequence (P08659 whole entry, looked up): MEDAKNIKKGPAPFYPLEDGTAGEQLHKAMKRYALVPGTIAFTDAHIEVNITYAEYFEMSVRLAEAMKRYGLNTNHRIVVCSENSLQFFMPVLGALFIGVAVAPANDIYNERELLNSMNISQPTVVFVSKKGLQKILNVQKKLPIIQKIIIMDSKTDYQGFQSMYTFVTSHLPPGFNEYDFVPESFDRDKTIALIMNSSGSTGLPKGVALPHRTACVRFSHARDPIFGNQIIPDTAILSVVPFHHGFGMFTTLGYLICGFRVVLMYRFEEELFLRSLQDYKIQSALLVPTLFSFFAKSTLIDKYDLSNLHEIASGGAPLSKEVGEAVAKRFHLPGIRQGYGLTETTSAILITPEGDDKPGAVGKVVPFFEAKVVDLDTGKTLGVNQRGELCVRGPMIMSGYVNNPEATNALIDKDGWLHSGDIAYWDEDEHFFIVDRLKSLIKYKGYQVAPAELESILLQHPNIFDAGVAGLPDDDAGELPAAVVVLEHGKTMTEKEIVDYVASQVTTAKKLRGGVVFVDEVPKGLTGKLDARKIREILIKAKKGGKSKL
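Luminescence read by CCD imager after adding enzyme (10nM final) to wells holding compound, titrated in qHTS. Substrates 10uM each D-luciferin and ATP; buffer 50mM Tris acetate pH 7.5, 10mM Mg acetate, Tween-20, BSA.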
Each line names hits and unclear results; the compound was inactive in the other large screens. Shown are actives, neighbours in structure and some others; about 11% of the full set was active somewhere. Unless noted, calls come from the whole dose curve; as a rule, active = well fitted curve in the direction sought with a large enough effect; inconclusive = small, poorly fitted or top-dose-only effect, or another doubt; inactive = no such curve, though single readings can be large; an effect the other way counts as inactive or inconclusive.

Cn1nc(-c2ccc3ccccc3c2)cc1[C@H]1CN2CC[C@H]1C[C@@H]2CNS(=O)(=O)c1ccccc1	HEK cytotox 25µM, NIH3T3 tox inconclusive, Luciferase inh inconclusive
CCCCOC(=O)N1C[C@H](C(=O)OCC)[C@H]2c3ccccc3NC(=O)[C@]21C	HEK cytotox inconclusive (no result: hNpr1 antagonist, Luciferase inh)
COc1ccc(-c2cc([C@H]3CN4CC[C@H]3C[C@@H]4CNS(=O)(=O)c3ccc(Cl)cc3)n(C)n2)cc1OC	HEK cytotox 28µM, NIH3T3 tox inconclusive
CCOC(=O)[C@H]1CN(C(=O)NC2CCCC2)[C@]2(C)C(=O)N(C)c3ccccc3[C@H]12	HEK cytotox inconclusive (no result: hNpr1 antagonist, Luciferase inh)
COc1ccccc1CC(=O)N1CC2(CCN(C)CC2)c2cc(OC)c(OCc3ccccc3)cc21	HEK cytotox inconclusive, NIH3T3 tox 32µM
C#CCN(C)C[C@H]1CN2CC[C@H]1C[C@@H]2CNC(=O)Nc1ccc(C(C)=O)cc1	none
CCOC(=O)[C@H]1CN(C(=O)/C=C/c2ccccc2)[C@]2(C)C(=O)N(CC3CC3)c3ccccc3[C@H]12	HEK cytotox 28µM, NIH3T3 tox inconclusive (no result: hNpr1 antagonist, Luciferase inh)
CC(=O)c1ccc(NC(=O)NC[C@H]2C[C@@H]3CCN2C[C@@H]3CN(C)Cc2ccccc2)cc1	HEK cytotox 100µM, NIH3T3 tox 89µM
COc1ccc2c(c1)C1(CCN(S(=O)(=O)c3cccc(F)c3)C1)C(=O)N2C (stereo unspecified)	HEK cytotox 45µM
COc1cc2c(cc1OCC1CC1)NC(=O)C21CCN(C(=O)c2ccccc2)CC1	HEK cytotox inconclusive, NIH3T3 tox inconclusive
C=C[C@H]1CN2CC[C@H]1C[C@@H]2CNS(=O)(=O)c1ccc2ccccc2c1	HEK cytotox 112µM, NIH3T3 tox inconclusive
COc1cc2c(cc1OCc1ccccc1)N(C(=O)CC(C)C)CC21CCN(C)CC1	HEK cytotox 100µM, NIH3T3 tox 50µM
CCOC(=O)[C@H]1CN(C(=O)CCc2ccccc2)[C@]2(C)C(=O)N(CCOC(C)=O)c3ccccc3[C@H]12	HEK cytotox 89µM (no result: hNpr1 antagonist, Luciferase inh)
COc1cc2c(cc1OCc1ccccc1)NC(=O)C21CCN(c2nc(C)cnc2C)CC1	HEK cytotox 35µM, NIH3T3 tox inconclusive
COc1ccc(-c2cc([C@H]3CN4CC[C@H]3C[C@@H]4CNS(=O)(=O)c3cccs3)n(C)n2)cc1OC	HEK cytotox inconclusive, NIH3T3 tox inconclusive
COc1cc2c(cc1OCc1ccccc1)N([S+](=O)([O-])c1cccc3cccnc13)CC21CCN(C)CC1	HEK cytotox 25µM, NIH3T3 tox 18µM
O=C(Nc1ccc2n(c1=O)C[C@H]1C[C@@H]2CN(C(=O)c2ccccc2)C1)NC1CCCCC1	Luciferase inh inconclusive
COc1cc2c(cc1OCc1ccccc1)N(C(=O)[C@@H]1CCCO1)CC21CCN(C)CC1	NIH3T3 tox inconclusive
COc1cc2c(cc1OCc1ccccc1)N(C(=O)CC1CC1)CC21CCN(C)CC1	HEK cytotox 112µM, NIH3T3 tox 79µM
CCOC(=O)[C@H]1CN(C(=O)c2ccc3c(c2)OCO3)[C@]2(C)C(=O)N(CCOC)c3ccccc3[C@H]12	NIH3T3 tox inconclusive (no result: hNpr1 antagonist, Luciferase inh)
CCOC(=O)[C@@H]1[C@H]2c3ccccc3N(CCOC)C(=O)[C@H]2N(C(=O)OCC)[C@@H]1c1ccccc1	HEK cytotox inconclusive (no result: hNpr1 antagonist, Luciferase inh)
CCOC(=O)[C@H]1CN(C(=O)Nc2ccc3c(c2)OCO3)[C@]2(C)C(=O)N(CC3CC3)c3ccccc3[C@H]12	HEK cytotox 35µM, NIH3T3 tox inconclusive (no result: hNpr1 antagonist, Luciferase inh)
COc1cc2c(cc1OCc1ccccc1)NC(=O)C21CCN(c2cnccn2)CC1	HEK cytotox 63µM, NIH3T3 tox 79µM
O=C(Nc1ccc2n(c1=O)C[C@H]1C[C@@H]2CN(CC2CCCCC2)C1)C1CCCCC1	HEK cytotox 56µM, NIH3T3 tox inconclusive
Cc1ncc2c(n1)C[C@@H]1CC[C@H]2N1C(=O)c1ccc2c(c1)OCO2	HEK cytotox inconclusive, NIH3T3 tox inconclusive
CN(Cc1ccccc1)C[C@H]1CN2CC[C@H]1C[C@@H]2CNC(=O)c1ccccc1	HEK cytotox inconclusive, NIH3T3 tox inconclusive
CN(Cc1ccccc1)C[C@H]1CN2CC[C@H]1C[C@@H]2CNC(=O)Nc1ccccc1	HEK cytotox 100µM, NIH3T3 tox 100µM

Screening results as filed in PubChem BioAssay.
